Measurements reported in PubChem BioAssay AID504326 (The Scripps Research Institute Molecular Screening Center, 2011).
The campaign covered roughly 340,000 compounds. About 990 (0.29%) were called active. This is one part of a sample in which actives are shown more often than they occur. Rule as the data show it: active = activation above about 18%; inactive = the rest.

Molecular target: Mu-type opioid receptor (Homo sapiens) + Delta-type opioid receptor (Homo sapiens) (UniProt P35372+P41143)
Test: agonists of OPRM1-OPRD1 heterodimerization, primary screen, cell-based, luminescence (AID 504326);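 also: 0% = vehicle-treated cells and 100% = reference agonist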
Conditions: cells, at 9.3 µM, stronger effect = higher value

Sequence of Mu-type opioid receptor (Homo sapiens) + Delta-type opioid receptor (Homo sapiens) (P35372 whole entry, looked up): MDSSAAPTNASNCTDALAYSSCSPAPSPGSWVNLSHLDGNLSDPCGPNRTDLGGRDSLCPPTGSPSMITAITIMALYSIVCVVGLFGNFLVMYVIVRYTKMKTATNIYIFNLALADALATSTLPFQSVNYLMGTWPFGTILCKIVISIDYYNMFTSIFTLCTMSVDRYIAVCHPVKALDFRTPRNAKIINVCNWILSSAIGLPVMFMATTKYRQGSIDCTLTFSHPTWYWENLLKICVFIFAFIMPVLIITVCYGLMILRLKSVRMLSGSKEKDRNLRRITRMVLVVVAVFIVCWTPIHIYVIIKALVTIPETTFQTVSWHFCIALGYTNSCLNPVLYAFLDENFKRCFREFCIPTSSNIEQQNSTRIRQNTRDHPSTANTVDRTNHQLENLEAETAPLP
Sequence of Mu-type opioid receptor (Homo sapiens) + Delta-type opioid receptor (Homo sapiens) (P41143 whole entry, looked up): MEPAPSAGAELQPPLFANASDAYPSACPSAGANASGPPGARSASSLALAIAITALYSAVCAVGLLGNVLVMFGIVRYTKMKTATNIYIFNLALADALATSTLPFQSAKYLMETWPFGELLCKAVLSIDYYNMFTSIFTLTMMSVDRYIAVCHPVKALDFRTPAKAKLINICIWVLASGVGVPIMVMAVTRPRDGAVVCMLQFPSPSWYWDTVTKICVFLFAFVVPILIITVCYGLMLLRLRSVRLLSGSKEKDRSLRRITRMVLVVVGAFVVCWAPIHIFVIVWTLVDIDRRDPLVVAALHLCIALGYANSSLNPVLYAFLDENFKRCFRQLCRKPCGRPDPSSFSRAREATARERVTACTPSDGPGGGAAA

With `C[C@]12CC[C@H](O)C[C@H]1CC[C@@H]1C2CC[C@]2(C)[C@@H](C3=CC(=O)OC3)[C@@H](O)C[C@]12O` (stereo not given in full) as the compound, how does the activation read?
Its activation is 62.4% (active).

For `CCOC(=O)C1(Cc2ccc(Cl)cc2)CCN(C(C)CCn2cccn2)CC1` (stereo not given), which activation is on record?
Its activation is 0.28% (inactive).

Which activation does the source give for `C[C@]12CCC3C(CC[C@H]4C[C@@H](O)CC[C@]34C)C1C[C@@H](O)[C@H]2O` (stereo not given in full) here?
The activation was -2.9% (inactive).

For `CCOC(=O)C1(CCc2ccccc2)CCN(Cc2ccco2)CC1`, which activation is on record?
Its activation is 23.8% (active).

`CC1(C)C(c2ccccc2)=NC(c2cccnc2)=[N+]1[O-]` was tested. Which activation did it give?
Its activation is -4.09% (inactive).

For `COc1ccc(C2NCc3ccc4c(c3-n3cccc32)OCO4)cc1OC` (stereo not given), which activation is on record?
Its activation is -3.63% (inactive).

Which activation does the source give for `O=C1NC(=O)C(CCOc2ccccc2)(CCc2ccccc2)C(=O)N1` here?
The activation was -1.87% (inactive).

Which activation does the source give for `c1ccc2sc(C3CCCNC3)nc2c1` (stereo not given) here?
The activation was -2.28% (inactive).

`COc1cc2nc(N3CCN(C(=O)[C@@H]4CCCO4)CC3)nc(N)c2cc1OC` was tested. Which activation did it give?
The activation was -0.16% (inactive).

`CCCCC(=O)N/N=C/c1c(O)n(CC)c(=S)n(CC)c1=O` was tested. Which activation did it give?
Its activation is 0.54% (inactive).

Which activation does the source give for `C[C@]12CCC3C(CC[C@H]4C[C@@H](O)CC[C@]34C)C1CC[C@@H]2O` (stereo not given in full) here?
The activation was -1.31% (inactive).

How did the activation turn out when `CC(=O)OC1C2(CC3N4C(=O)C5(CO)SSC4(CC31O)C(=O)N5C)OC(C)C(C)(C)C2=O` (stereo not given) was run?
The activation was -23.2% (inactive).

With `CCOP(=O)(OCC)C(NC(=O)NC)C(N)=O` (stereo not given) as the compound, how does the activation read?
Its activation is -3.11% (inactive).

With `COC(=O)C1=C(c2c(C)noc2C)C[C@@H]2CC[C@H]1N2C(=O)NCc1ccc2c(c1)OCO2` as the compound, how does the activation read?
The activation was -2.32% (inactive).

Which activation does the source give for `c1cc2c(cc1C1OCC3C(c4ccc5c(c4)OCO5)OCC13)OCO2` (stereo not given) here?
Its activation is 1.03% (inactive).

Which activation does the source give for `COC1C(O)C(C)OC(OC2CCC3(C=O)C(CCC4C3CCC3(C)C(C5=CC(=O)OC5)CCC43O)C2)C1O` (stereo not given) here?
Its activation is 82.9% (active).

How did the activation turn out when `NC(=O)Cn1cc(C(=O)c2ccccc2F)c2ccccc21` was run?
The activation was -3.05% (inactive).

`CCC1(C)CC(CCNCc2ccc(N(C)C)cc2)(c2ccc(F)cc2)CCO1` (stereo not given) was tested. Which activation did it give?
Its activation is 125% (active).

How did the activation turn out when `Cn1c(O)c(C=NCCCC(=O)O)c(=O)n(C)c1=O` was run?
Its activation is -1.29% (inactive).

With `CCOC(=O)C1(c2ccccc2)CCN(CC(O)c2ccc(NC(C)=O)cc2)CC1` (stereo not given) as the compound, how does the activation read?
Its activation is 3.27% (inactive).
